# PubChem BioAssay
# Values joined by “and” are separate entries in the source; they are usually repeats but may differ in a detail not shown here. Equal values may be shown once. For some assays here: Measured potencies and affinities stand elsewhere. Active and inactive are the calls of the source.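 How the source made its calls, unless noted: active means compounds killing one labelled cell type while sparing the other, by normalised counts and ratio limits, not self-fluorescent; inactive means the rest.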
# What was measured:
# [1] = differential killing of epithelial or mesenchymal cells, primary screen, imaging, PC-3E GFP, TEM4-18 mCherry, co-culture (AID 1345086); conditions: imaging cell counts, at 1 µM; for red/green cell ratio (normalised): actives lie on both sides, counts scaled to control wells, 1 = unselective;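 on all read-outs here: cells exposed to compound for 72 h before imaging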;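 on red/green cell ratio (normalised): normalised mesenchymal count divided by normalised epithelial count so high means epithelial killing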
# [2] = test system: Aerobactin synthetase IucA (Klebsiella pneumoniae); test: IucA aerobactin synthetase inhibitors, biochemical, Tocris library, absorbance (AID 1345561; call rule not given here;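 further: 100% = enzyme without compound and 0% = no enzyme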); conditions: purified IucA enzyme assay, absorbance (OD) read-out; stronger effect = lower value;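 tested at 8 µM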
# [3] = sensitizers of A549 cells to miR-34 induction, primary screen, imaging, A549 dox-inducible miR-34, nuclei and caspase counts (AID 1347080;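 active means compounds whose cell count with miR-34 switched on is under 0.7 times the count with it off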); conditions: A549 miR-34 inducible, Hoechst nuclei count, 48 h
# [4] = target: Mitogen-activated protein kinase 7 (Homo sapiens) (UniProt Q13164); test: ERK5 transactivation activators in reporter cells, primary screen, cell-based, HTS (AID 1508626;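 active means luciferase signal above three times the same-plate solvent-only control wells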;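 further: luciferase driven by Gal4-ERK5 fusion binding five Gal4 sites before minimal TATA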); conditions: HeLa Gal4-ERK5 transactivation, 18 h, at 5 µM, stronger effect = higher value
# [5] = viability rescue of complex I mutant cybrids, primary screen, cell-based, galactose medium, ATP luminescence (AID 1645843;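 active means z-score of at least 1.8 in each of two replicates, scored against plate mean and spread of sample wells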;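 further: positive z means more ATP and so rescue of galactose-driven cybrid death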); conditions: complex I mutant cybrid cells, 72 h, stronger effect = higher value
# [6] = suppressors of polyQ aggregation in yeast, 75Q-TubU reporter (AID 1593); conditions: Yeast 75Q polyglutamine aggregation reporter
# [7] = rescue of polyQ-huntingtin neuronal dysfunction in worms, whole organism, C. elegans mechanosensory neurons, N-terminal huntingtin (AID 1599); conditions: touch response, stronger effect = higher value
# [8] = inhibitors of mitochondrial cytochrome c release, biochemical, purified mitochondria (AID 1603); conditions: stronger effect = lower value;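 further: mouse liver mitochondria challenged with calcium chloride; signal normalized to the plate average as 100%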
# [9] = inhibitors of polyQ protein aggregation (AID 1604); conditions: polyglutamine-induced protein aggregation inhibition assay; stronger effect = higher value; tested at 2.5 µM
# [10] = enhancers of glutamate uptake in motor neurons, MN-1 cell line (AID 1612); conditions: MN-1 motor neuron cells, stronger effect = higher value;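 further: tested at 1 µM final; 0% = mean of DMSO vehicle wells on each plate; positive means more glutamate uptake than control and negative means less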
# [11] = suppressors of polyglutamine aggregation in yeast, 75Q-TubH (AID 1616); conditions: S. cerevisiae 75Q-TubH polyglutamine aggregation suppression; stronger effect = higher value
# [12] = circadian clock period modulators, cell-based, LOPAC library, luminescence reporter (AID 2774; call rule not given here;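 further: values are relative to mean of DMSO wells on each plate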); conditions: circadian reporter cells, at 7 µM, actives lie on both sides
# [13] = Cy5 fluorescence quenching or enhancement artefacts, artefact control for HCV NS3 helicase inhibitor project, biochemical, LOPAC1280 (AID 687037; call rule not given here); conditions: Cy5-DNA-NS3h complex fluorescence interference counterscreen
# [14] = inhibitors of Cryptococcus chitosan production, flow cytometry, Cibacron Brilliant Red staining (AID 1347148; call rule not given here;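 further: compound exposure lasted three days at 37 degrees C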); conditions: Cryptococcus neoformans chitosan, stronger effect = lower value; at 10 µM unless noted
# [15] = polyglutamine-triggered caspase-3 activation inhibitors, cell-based (AID 1583); conditions: polyglutamine-induced caspase-3 activation, cell assay; stronger effect = higher value;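 tested at 10 µM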
# [16] = measured here: epithelial PC-3E GFP cell survival
# [17] = measured here: mesenchymal TEM4-18 mCherry cell survival
# [18] = stronger effect = lower value, cell number ratio, induced over uninduced
# [19] = measured here: relative caspase fold change +Dox/-Dox
# [20] = measured here: total cells with miR-34 induction, stronger effect = lower value
# [21] = measured here: total cells without miR-34 induction
# Chain of Mitogen-activated protein kinase 7 (Homo sapiens) (Q13164 whole entry, looked up, the tested form may be a part): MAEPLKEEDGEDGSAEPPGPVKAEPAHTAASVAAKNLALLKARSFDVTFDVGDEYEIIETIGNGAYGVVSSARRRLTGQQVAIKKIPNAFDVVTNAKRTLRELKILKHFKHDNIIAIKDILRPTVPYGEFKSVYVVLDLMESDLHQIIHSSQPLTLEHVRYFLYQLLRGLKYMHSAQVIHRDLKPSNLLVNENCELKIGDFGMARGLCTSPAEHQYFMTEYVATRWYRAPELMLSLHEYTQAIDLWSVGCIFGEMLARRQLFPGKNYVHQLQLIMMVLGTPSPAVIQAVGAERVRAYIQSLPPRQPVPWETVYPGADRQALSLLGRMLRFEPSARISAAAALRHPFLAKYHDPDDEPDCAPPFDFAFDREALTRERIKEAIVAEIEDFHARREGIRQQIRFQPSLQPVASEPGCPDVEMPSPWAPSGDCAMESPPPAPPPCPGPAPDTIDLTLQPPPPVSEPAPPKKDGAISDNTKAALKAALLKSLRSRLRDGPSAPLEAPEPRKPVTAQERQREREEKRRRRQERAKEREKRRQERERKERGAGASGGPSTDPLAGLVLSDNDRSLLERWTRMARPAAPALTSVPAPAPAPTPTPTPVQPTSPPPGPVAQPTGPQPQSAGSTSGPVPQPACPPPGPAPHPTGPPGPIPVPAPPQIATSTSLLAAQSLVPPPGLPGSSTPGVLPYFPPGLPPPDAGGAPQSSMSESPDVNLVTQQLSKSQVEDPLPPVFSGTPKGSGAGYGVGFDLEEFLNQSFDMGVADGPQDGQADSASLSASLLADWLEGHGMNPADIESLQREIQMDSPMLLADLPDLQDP
structure (smiles),measurement,setting,value
COc1c(F)c(F)cc(C(N)=O)c1F,red/green cell ratio (normalised),[1],1.04 (inactive)
same,normalised cell number,[1]; [16],0.96
same,normalised cell number,[1]; [17],0.99
CCC[C@H]1Cc2cc3c(-c4c(O)cc(O)c5c(O)c6c(cc45)C[C@H](CCC)OC6=O)c(O)cc(O)c3c(O)c2C(=O)O1,red/green cell ratio (normalised),[1],0.9 (inactive)
same,normalised cell number,[1]; [16],0.85
same,normalised cell number,[1]; [17],0.77
OCC(O)C(O)C(O)C(O)C(O)CO (stereo not drawn),red/green cell ratio (normalised),[1],0.95 (inactive)
same,normalised cell number,[1]; [16],0.96
same,normalised cell number,[1]; [17],0.91
CC(C)=CCC[C@H](C)[C@H]1CC[C@]2(C)C[C@@H]3C(C)=CC(=O)[C@@H]3/C(C=O)=C\C[C@@H]12,red/green cell ratio (normalised),[1],0.9 (inactive)
same,normalised cell number,[1]; [16],1.16
same,normalised cell number,[1]; [17],1.04
C=C1C(=O)OC(C(=O)OC)C1(O)CCCCCCCCC (stereo not drawn),red/green cell ratio (normalised),[1],1.05 (inactive)
same,normalised cell number,[1]; [16],0.99
same,normalised cell number,[1]; [17],1.04
COC(=O)c1c(Cl)nc(Cl)c2ccccc12,red/green cell ratio (normalised),[1],1.07 (inactive)
same,normalised cell number,[1]; [16],0.85
same,normalised cell number,[1]; [17],0.91
CCC(CCC(C)[C@H]1CCC2C3CC=C4C[C@@H](OC(C)=O)CC[C@]4(C)C3CC[C@@]21C)C(C)C (stereo partly drawn),red/green cell ratio (normalised),[1],0.94 (inactive)
same,normalised cell number,[1]; [16],1.1
same,normalised cell number,[1]; [17],1.03
NC(CSSCC(N)C(=O)O)C(=O)O (stereo not drawn),red/green cell ratio (normalised),[1],0.92 (inactive)
same,normalised cell number,[1]; [16],1.24
same,normalised cell number,[1]; [17],1.15
COC1=CC[C@@]2(C)[C@@](O)(CC[C@H]3Cc4c([nH]c5ccccc45)[C@@]32C)[C@@]12CC(=O)[C@](O)(C(C)(C)OC(C)=O)O2,red/green cell ratio (normalised),[1],0.97 (inactive)
same,normalised cell number,[1]; [16],1.15
same,normalised cell number,[1]; [17],1.11
O=C1C=CC2(Oc3cccc4cccc(c34)O2)[C@H]2[C@H]1[C@@H](O)C=C[C@H]2O,red/green cell ratio (normalised),[1],0.98 (inactive)
same,normalised cell number,[1]; [16],1.06
same,normalised cell number,[1]; [17],1.04
Nc1ncnc2c1ncn2C1C[C@H](O)[C@@H](CO)O1 (stereo partly drawn),red/green cell ratio (normalised),[1],0.92 (inactive)
same,normalised cell number,[1]; [16],0.99
same,normalised cell number,[1]; [17],0.91
O=C(O)CS,red/green cell ratio (normalised),[1],1.05 (inactive)
same,normalised cell number,[1]; [16],1.25
same,normalised cell number,[1]; [17],1.3
COC1=C(O)C(=O)c2c(cc3oc(C(C)=O)c(O)c3c2O)C1=O,red/green cell ratio (normalised),[1],1.19 (inactive)
same,normalised cell number,[1]; [16],0.94
same,normalised cell number,[1]; [17],1.12
CC[C@@H](C)CC(=O)N1C(=S)O[C@@H]2Cc3ccccc3[C@@H]21,red/green cell ratio (normalised),[1],0.94 (inactive)
same,normalised cell number,[1]; [16],1.12
same,normalised cell number,[1]; [17],1.05
CC(=O)OCC1O[C@H](Sc2ccc(C)cc2)[C@@H]2[C@@H](OC(=O)N2C(C)=O)C1OC(C)=O (stereo partly drawn),red/green cell ratio (normalised),[1],0.77 (inactive)
same,normalised cell number,[1]; [16],1.36
same,normalised cell number,[1]; [17],1.05
O=C1NCC[C@@H]1Oc1ccc(Oc2cnc3ccc(Cl)cc3n2)cc1,red/green cell ratio (normalised),[1],0.74 (inactive)
same,normalised cell number,[1]; [16],1.03
same,normalised cell number,[1]; [17],0.76
C[C@@H]1CC[C@H]2[C@@H](C)C(O)O[C@@H]3O[C@]4(C)CC[C@@H]1[C@]32OO4 (stereo partly drawn),red/green cell ratio (normalised),[1],0.74 (inactive)
same,normalised cell number,[1]; [16],1.16
same,normalised cell number,[1]; [17],0.85
CC(C)[C@@H]1CCC(CO)=C[C@@H]1/C=C(\CO)C(=O)O,red/green cell ratio (normalised),[1],0.88 (inactive)
same,normalised cell number,[1]; [16],1.29
same,normalised cell number,[1]; [17],1.13
C=C1OC(=O)[C@]2([C@H](C)C=C[C@H](O)[C@@H]2O)[C@@H]1O,red/green cell ratio (normalised),[1],0.98 (inactive)
same,normalised cell number,[1]; [16],1
same,normalised cell number,[1]; [17],0.99
C[C@@H]1CCC2[C@](C)(CO)[C@@H](O)CC[C@]2(C)[C@@]12CC[C@@](CO)(CCO)O2 (stereo partly drawn),red/green cell ratio (normalised),[1],0.93 (inactive)
same,normalised cell number,[1]; [16],1.01
same,normalised cell number,[1]; [17],0.94
COc1cc(O)c(C(C)=O)c(O)c1,red/green cell ratio (normalised),[1],0.99 (inactive)
same,normalised cell number,[1]; [16],0.97
same,normalised cell number,[1]; [17],0.97
C[C@@]1(N)CCCCCN(c2c(F)cc3c(=O)c(C(=O)O)cn(C4CC4)c3c2Cl)C1,red/green cell ratio (normalised),[1],1.03 (inactive)
same,normalised cell number,[1]; [16],0.97
same,normalised cell number,[1]; [17],1
CO[C@H]1OC(COCc2ccccc2)C(O)[C@@H]2OC(=O)N[C@H]12 (stereo partly drawn),red/green cell ratio (normalised),[1],1.08 (inactive)
same,normalised cell number,[1]; [16],0.88
same,normalised cell number,[1]; [17],0.95
CC1(C)C(C(=O)O)N2C(=O)C[C@H]2S1(=O)=O (stereo partly drawn),red/green cell ratio (normalised),[1],0.69 (inactive)
same,normalised cell number,[1]; [16],1.22
same,normalised cell number,[1]; [17],0.84
COc1c(F)c(F)cc2c(=S)c(C(=O)O)cn(C3CC3)c12,red/green cell ratio (normalised),[1],0.91 (inactive)
same,normalised cell number,[1]; [16],1.14
same,normalised cell number,[1]; [17],1.04
C=C(C)C#CC1=C[C@@H](O)[C@@H]2O[C@]2([C@H](O)C=C(C)C)[C@@H]1O,red/green cell ratio (normalised),[1],0.95 (inactive)
same,normalised cell number,[1]; [16],0.96
same,normalised cell number,[1]; [17],0.91
CCO[C@H]1OC(C(=O)OC)C(OC(=O)CCC(=O)O)[C@H](OC(=O)c2ccccc2)[C@@H]1OC(=O)c1ccccc1 (stereo partly drawn),red/green cell ratio (normalised),[1],0.91 (inactive)
same,normalised cell number,[1]; [16],1.18
same,normalised cell number,[1]; [17],1.07
CC(C)(C)Oc1c(F)c(F)nc(F)c1Cl,red/green cell ratio (normalised),[1],0.97 (inactive)
same,normalised cell number,[1]; [16],0.78
same,normalised cell number,[1]; [17],0.76
NCCOB(c1ccccc1)c1ccccc1,red/green cell ratio (normalised),[1],1.1 (inactive)
same,normalised cell number,[1]; [16],0.8
same,normalised cell number,[1]; [17],0.89
same,remaining activity,[2],110% (inactive)
same,fold change,[3]; [18],0.925 (inactive)
same,fold change,[3]; [19],0.886
same,cell count,[3]; [20],8820
same,cell count,[3]; [21],9540
same,luciferase signal,[4],120 AU (inactive)
same,z-score,[5],1.9 (inactive)
COc1cc(CC(=O)O)c(C(C)=O)c(O)c1OC,red/green cell ratio (normalised),[1],0.89 (inactive)
same,normalised cell number,[1]; [16],1.18
same,normalised cell number,[1]; [17],1.06
C[C@@H]1C[C@H](O)/C=C/[C@H](O)[C@@H](O)CC(=O)O1,red/green cell ratio (normalised),[1],0.87 (inactive)
same,normalised cell number,[1]; [16],1.16
same,normalised cell number,[1]; [17],1.02
CC(=O)O[C@H]1CC2CCC3C(CC[C@@]4(C)C3C[C@H]([N+]3(C)CCCCC3)[C@@H]4OC(C)=O)[C@@]2(C)C[C@@H]1N1CCCCC1 (stereo partly drawn),red/green cell ratio (normalised),[1],0.86 (inactive)
same,normalised cell number,[1]; [16],1.03
same,normalised cell number,[1]; [17],0.88
CC(=O)OCC1O[C@H]2OC(=O)NC2[C@@H](OC(C)=O)C1OC(C)=O (stereo partly drawn),red/green cell ratio (normalised),[1],0.82 (inactive)
same,normalised cell number,[1]; [16],1.33
same,normalised cell number,[1]; [17],1.08
Cc1ccc(S(=O)(=O)O[C@@H]2CCOC2=O)cc1,red/green cell ratio (normalised),[1],0.71 (inactive)
same,normalised cell number,[1]; [16],1.41
same,normalised cell number,[1]; [17],1.01
CC(=O)NC1[C@@H](O)C2OC(c3ccccc3)OCC2O[C@H]1Sc1ccccc1 (stereo partly drawn),red/green cell ratio (normalised),[1],1.03 (inactive)
same,normalised cell number,[1]; [16],1.06
same,normalised cell number,[1]; [17],1.09
C/C=C/CC(C)C(O)C1C(=O)NC(CC)C(=O)N(C)CC(=O)N(C)C(CC(C)C)C(=O)NC(C(C)C)C(=O)N(C)C(CC(C)C)C(=O)NC(C)C(=O)NC(C)C(=O)N(C)C(CC(C)C)C(=O)N(C)C(CC(C)C)C(=O)N(C)C(C(C)C)C(=O)N1C (stereo not drawn),score,[6],1.51
same,rescue above control,[7],1.62
same,cytochrome c release ratio,[8],0.93
same,inhibition of aggregation,[9],77.8%
same,glutamate uptake change,[10],-28.6%
same,aggregation suppression score,[11],1.73
same,period change,[12],-0.005 h (inactive)
same,fluorescence ratio (interference),[13],0.9 (inactive)
same,red/green cell ratio (normalised),[1],0.77 (inactive)
same,normalised cell number,[1]; [16],0.27
same,normalised cell number,[1]; [17],0.21
same,remaining activity,[2],111% (inactive)
same,fold change,[3]; [18],1.04 (inactive) and 1.06 (inactive) and 0.898 (inactive)
same,fold change,[3]; [19],1.1 and 0.674 and 2.07
same,fold fluorescence,[14],18.1 [at 41.6 µM] (inactive)
CC(C)C[C@@H](NC(=O)OCC1c2ccccc2-c2ccccc21)C(=O)O,inhibition,[15],-9.47%
same,score,[6],-0.27
same,rescue above control,[7],2.38
same,cytochrome c release ratio,[8],0.77
same,inhibition of aggregation,[9],-14.3%
same,glutamate uptake change,[10],4.64%
same,aggregation suppression score,[11],0.0751
same,red/green cell ratio (normalised),[1],0.8 (inactive)
same,normalised cell number,[1]; [16],1.21
same,normalised cell number,[1]; [17],0.97
same,remaining activity,[2],97.5% (inactive)
same,fold change,[3]; [18],0.883 (inactive)
same,fold change,[3]; [19],0.962
same,cell count,[3]; [20],8270
same,cell count,[3]; [21],9370
same,z-score,[5],-0.5 (inactive)
